Results reported in PubChem BioAssay AID651899 (Broad Institute, 2012).
Measured potencies and affinities stand elsewhere. Calls of active or inactive are those of the source. How the calls were made is not given here.

assay: HEK293 cell viability loss – plate reader, cherry-pick, cytotoxicity control, dose response (AID 651899); settings: series mostly up to 26 µM; activity change, negative = cytotoxicity: at the top concentration;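 further: cells exposed to compound for 48 hours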

Question: With CC(=O)c1ccc(N2CCN(C(=O)c3ccc(Br)cc3)CC2)c(F)c1 as the compound, how does the “activity change, negative = cytotoxicity” value read?
Answer: 40% (inactive)

Question: With COc1ccc(NC(=O)c2ccc(-n3cncn3)c([N+](=O)[O-])c2)cc1OC as the compound, how does the “activity change, negative = cytotoxicity” value read?
Answer: 12.8% (inactive)

Question: Which “activity change, negative = cytotoxicity” value does the source give for O=C(Nc1cccnc1)c1cc2nc(C3CC3)cc(C(F)(F)F)n2n1 here?
Answer: 10.3% (inactive)

Question: Which “activity change, negative = cytotoxicity” value does the source give for O=C(Nc1ccc2snnc2c1)N1CCOCC1 here?
Answer: 8.81% (inactive)

Question: For CC(=O)c1ccc(C(=O)N2CCCC(C(=O)c3ccc(Cl)cc3)C2)s1 (stereo unspecified), which “activity change, negative = cytotoxicity” value is on record?
Answer: -0.878% (inactive)

Question: With COc1cc2c(cc1NC(=O)c1cccnc1)CCCC2 as the compound, how does the “activity change, negative = cytotoxicity” value read?
Answer: -10.4% (inactive)

Question: For CN1c2ccc(-c3cccc(C#N)c3)cc2[C@H]2[C@H](CCN2C(=O)CC2CC2)[C@H]1CO, which “activity change, negative = cytotoxicity” value is on record?
Answer: 11.3% [at 23.5 µM] (inactive)

Question: For COc1ccc(C(=O)Nc2ccc(Cn3ccnc3)cc2)cc1OC, which “activity change, negative = cytotoxicity” value is on record?
Answer: 24.3% (inactive)

Question: For Cc1c(C(N)=O)sc(N)c1C(=O)OC(C)C, which “activity change, negative = cytotoxicity” value is on record?
Answer: 36.6% (inactive)

Question: With C/C=C/c1ccc2c(c1)O[C@@H](CN(C)C(=O)Nc1ccc(OC)cc1)[C@@H](C)CN([C@@H](C)CO)S2(=O)=O as the compound, how does the “activity change, negative = cytotoxicity” value read?
Answer: 26.7% (inactive)

Question: For O=C(CN1C(=O)/C(=C/c2cccc(Br)c2)SC1=S)Nc1cccnc1, which “activity change, negative = cytotoxicity” value is on record?
Answer: 29.1% (inactive)

Question: Which “activity change, negative = cytotoxicity” value does the source give for CCN(CC)CCNC(=O)c1cn(CC)c2ccc(S(=O)(=O)N3CCc4ccccc4C3)cc2c1=O here?
Answer: -10.8% (inactive)

Question: Which “activity change, negative = cytotoxicity” value does the source give for COc1ccc(C(C)NC(=O)Nc2ccc(C(C)=O)cc2)cc1OC (stereo unspecified) here?
Answer: -10.9% (inactive)

Question: With O=C(O)CCS(=O)(=O)c1nc(-c2cccs2)cc(C(F)(F)F)n1 as the compound, how does the “activity change, negative = cytotoxicity” value read?
Answer: -3.98% (inactive)

Question: For CCc1c(C(=O)NCCc2ccc(OC)c(OC)c2)[nH]c(C)c1C(C)=O, which “activity change, negative = cytotoxicity” value is on record?
Answer: -19.5% (inactive)

Question: For CC(=O)c1ccc(N2CCN(C(=O)Cc3ccccc3)CC2)c(F)c1, which “activity change, negative = cytotoxicity” value is on record?
Answer: 0.47% (inactive)

Question: With Cc1nc2nc(SCC(=O)NCc3ccco3)nn2c(C)c1Cc1c(F)cccc1Cl as the compound, how does the “activity change, negative = cytotoxicity” value read?
Answer: 10.3% (inactive)

Question: With CN1c2ccc(-c3cccc(F)c3)cc2[C@@H]2[C@@H](CCN2C(=O)c2ccncc2)[C@H]1CO as the compound, how does the “activity change, negative = cytotoxicity” value read?
Answer: 16.7% [at 23.5 µM] (inactive)

Question: For COc1cc(/C=C/C(=O)Nc2cccnc2)cc(OC)c1OC, which “activity change, negative = cytotoxicity” value is on record?
Answer: -2.09% (inactive)

Question: Which “activity change, negative = cytotoxicity” value does the source give for COc1cc(-c2n[nH]c(=S)n2-c2cccc(C(F)(F)F)c2)cc(OC)c1OC here?
Answer: -17.8% (inactive)

Question: For COc1cc(-c2n[nH]c(=S)n2C(C)c2ccccc2)cc(OC)c1OC (stereo unspecified), which “activity change, negative = cytotoxicity” value is on record?
Answer: 29.1% (inactive)

Question: Which “activity change, negative = cytotoxicity” value does the source give for N#C[C@H]1[C@@H](c2ccccc2)[C@@H](CO)N1C(=O)Nc1cccc(F)c1 here?
Answer: 20% (inactive)

Question: Which “activity change, negative = cytotoxicity” value does the source give for COc1ccc(Cc2c(-c3ccc(OC)c(OC)c3)nc3ccc(C)cn23)c(C)c1 here?
Answer: 2.2% (inactive)

Question: For C/C=C/c1ccc2c(c1)O[C@@H](CN(C)C(=O)Cc1cccnc1)[C@H](C)CN([C@H](C)CO)S2(=O)=O, which “activity change, negative = cytotoxicity” value is on record?
Answer: 7.53% (inactive)

Question: For COc1cc2cnc(-c3cccnc3)cc2cc1OC, which “activity change, negative = cytotoxicity” value is on record?
Answer: 11.7% (inactive)

Question: Which “activity change, negative = cytotoxicity” value does the source give for COc1ccc(-c2nc3cnccn3c2Nc2ccc3c(c2)OCO3)cc1 here?
Answer: 1.49% (inactive)

Question: With CC(=O)c1ccc(NC(=O)C2CC(=O)N(Cc3ccccc3)C2)cc1 (stereo unspecified) as the compound, how does the “activity change, negative = cytotoxicity” value read?
Answer: -18.9% (inactive)

Question: Which “activity change, negative = cytotoxicity” value does the source give for O=C(Nc1ccc(F)c(Cl)c1)C1CCCN(c2cnccn2)C1 (stereo unspecified) here?
Answer: 17.6% (inactive)

Question: With COCC(=O)N1CC[C@@H]2[C@@H](CO)N(C)c3ccc(-c4ccc(F)cc4)cc3[C@@H]21 as the compound, how does the “activity change, negative = cytotoxicity” value read?
Answer: 12.1% (inactive)

Question: For CCOc1ccc(-n2c(SCC(N)=O)nc3c(c2=O)SCC3)cc1, which “activity change, negative = cytotoxicity” value is on record?
Answer: 7.2% (inactive)

Question: For Cc1cccc(-c2nnc(SCC#N)n2-c2ccccc2)c1, which “activity change, negative = cytotoxicity” value is on record?
Answer: -15.9% (inactive)

Question: With O=C(Nc1nccs1)[C@H]1[C@H](CO)[C@H]2Cn3c(ccc(-c4cccnc4)c3=O)[C@H]2N1CC1CCCC1 as the compound, how does the “activity change, negative = cytotoxicity” value read?
Answer: -6.31% (inactive)

Question: Which “activity change, negative = cytotoxicity” value does the source give for CCN(CC)S(=O)(=O)c1ccc(NC(=O)c2ccc(Cl)nc2)cc1 here?
Answer: -17.2% (inactive)

Question: Which “activity change, negative = cytotoxicity” value does the source give for COc1ccc([N+](=O)[O-])cc1C(=O)NC1CCN(Cc2ccccc2)CC1 here?
Answer: 24% (inactive)

Question: Which “activity change, negative = cytotoxicity” value does the source give for O=C(c1ccc(S(=O)(=O)Nc2ccccc2F)cc1)N1CCN(c2ccccc2O)CC1 here?
Answer: -14.3% (inactive)

Question: For CO[C@H]1CN(C)C(=O)c2ccc(NC(C)=O)cc2OC[C@@H](C)N(C(=O)C2CCCCC2)C[C@H]1C, which “activity change, negative = cytotoxicity” value is on record?
Answer: -6.73% (inactive)
